PubChem BioAssay AID1159580 (chemical genetic matrix, 2015)
Several values for one entry are separate records, joined by “and”; a condition that tells them apart may be missing. Equal values may be shown once. In all, about 5,500 compounds went through this assay and about 2,000 (36%) were called active. Inconclusive results (about 18%) are left out. Rule as the data show it: active = normalized growth mostly below about 0.91 (no sharp cut-off); inconclusive = no clear call, values can overlap the other calls; inactive = mostly above about 0.92. The list shows a part of the results.

Test: chemical genetic growth profiling, strain panel (AID 1159580);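 also: tested at 20 µM; growth read once vehicle control cultures reached saturation at 30 °C; 1 = growth at the plate median or of vehicle wells; lower values mean less growth of the strain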
Conditions: growth OD

Measured: normalized growth

CN(C)c1nc(N(C)C)nc(N(C)C)n1
inactive: S. cerevisiae deletion strains, locus YKL009W, strain mrt4, active compounds read low 1 | S. cerevisiae deletion strains, locus YKL068W, active compounds read low 1.01 | S. cerevisiae deletion strains, locus YKL085W, strain MDH1 (second series), active compounds read low 1.01 | S. cerevisiae deletion strains, locus YKL085W, strain MDH1, active compounds read low 1.01 | S. cerevisiae deletion strains, locus YKL160W, strain elf1, active compounds read low 0.985 | S. cerevisiae deletion strains, locus YKL190W, strain CNB1, active compounds read low 1.01 | S. cerevisiae deletion strains, locus YKR001C, strain vps1, active compounds read low 1.01 | S. cerevisiae deletion strains, locus YKR026C, strain gcn3, active compounds read low 0.978 | S. cerevisiae deletion strains, locus YKR091W, strain srl3, active compounds read low 0.962 | S. cerevisiae deletion strains, locus YLL001W, strain dnm1, active compounds read low 0.969 | S. cerevisiae deletion strains, locus YLL026W, active compounds read low 0.977 | S. cerevisiae deletion strains, locus YLL041C, strain sdh2, active compounds read low 0.983 | S. cerevisiae deletion strains, locus YLR027C, strain aat2, active compounds read low 0.969 | S. cerevisiae deletion strains, locus YLR039C, strain RIC1, active compounds read low 0.964 | S. cerevisiae deletion strains, locus YLR058C, strain SHM2, active compounds read low 1.01 | S. cerevisiae deletion strains, locus YLR102C, strain apc9, active compounds read low 1.01 | S. cerevisiae deletion strains, locus YLR113W, strain HOG1, active compounds read low 0.948 | S. cerevisiae deletion strains, locus YLR221C, strain rsa3, active compounds read low 0.945 | S. cerevisiae deletion strains, locus YLR258W, strain gsy2, active compounds read low 0.987 | S. cerevisiae deletion strains, locus YLR262C, strain YPT6 (second series), active compounds read low 0.932 | S. cerevisiae deletion strains, locus YLR262C, strain YPT6, active compounds read low 0.986 | S. cerevisiae deletion strains, locus YLR268W, strain sec22, active compounds read low 1.02 | S. cerevisiae deletion strains, locus YLR320W, strain mms22, active compounds read low 0.949 | S. cerevisiae deletion strains, locus YLR330W, strain CHS5, active compounds read low 1.01 | S. cerevisiae deletion strains, locus YLR342W, strain FKS1 (second series), active compounds read low 1 | S. cerevisiae deletion strains, locus YLR342W, strain FKS1, active compounds read low 0.968 | S. cerevisiae deletion strains, locus YLR357W, strain rsc2, active compounds read low 0.978 | S. cerevisiae deletion strains, locus YLR370C, strain arc18, active compounds read low 0.964 | S. cerevisiae deletion strains, locus YLR371W, strain rom2, active compounds read low 1.01 | S. cerevisiae deletion strains, locus YLR384C, strain iki3, active compounds read low 0.951 | S. cerevisiae deletion strains, locus YLR418C, strain cdc73, active compounds read low 1.05 | S. cerevisiae deletion strains, locus YML016C, strain PPZ1, active compounds read low 1.01 | S. cerevisiae deletion strains, locus YML032C, strain rad52, active compounds read low 1.02 | S. cerevisiae deletion strains, locus YML120C, strain ndi1, active compounds read low 0.952 | S. cerevisiae deletion strains, locus YML124C, strain tub3, active compounds read low 1.02 | S. cerevisiae deletion strains, locus YMR058W, strain fet3, active compounds read low 0.969 | S. cerevisiae deletion strains, locus YMR078C, strain ctf18, active compounds read low 1.02 | S. cerevisiae deletion strains, locus YMR125W, strain sto1, active compounds read low 0.97 | S. cerevisiae deletion strains, locus YMR129W, active compounds read low 0.992 | S. cerevisiae deletion strains, locus YMR205C, strain PFK2, active compounds read low 0.945 | S. cerevisiae deletion strains, locus YMR223W, strain ubp8, active compounds read low 1.02 | S. cerevisiae deletion strains, locus YMR231W, strain pep5, active compounds read low 0.979 | S. cerevisiae deletion strains, locus YMR263W, strain SAP30, active compounds read low 1.01 | S. cerevisiae deletion strains, locus YMR307W, strain GAS1, active compounds read low 1.03 and 1.01 | S. cerevisiae deletion strains, locus YNL067W, strain RPL9B, active compounds read low 1 | S. cerevisiae deletion strains, locus YNL071W, strain lat1, active compounds read low 0.982 | S. cerevisiae deletion strains, locus YNL128W, strain TEP1, active compounds read low 1.02 | S. cerevisiae deletion strains, locus YNL153C, strain GIM3, active compounds read low 0.995 | S. cerevisiae deletion strains, locus YNL175C, strain NOP13, active compounds read low 0.992 | S. cerevisiae deletion strains, locus YNL183C, strain NPR1, active compounds read low 0.92 | S. cerevisiae deletion strains, locus YNL197C, strain WHI3, active compounds read low 0.997 | S. cerevisiae deletion strains, locus YNL209W, strain ssb2, active compounds read low 0.978 | S. cerevisiae deletion strains, locus YNL224C, strain SQS1, active compounds read low 0.993 | S. cerevisiae deletion strains, locus YNL233W, strain BNI4, active compounds read low 1 | S. cerevisiae deletion strains, locus YNL248C, strain rpa49, active compounds read low 0.959 | S. cerevisiae deletion strains, locus YNL250W, strain rad50, active compounds read low 1.04 | S. cerevisiae deletion strains, locus YNL271C, strain bni1, active compounds read low 1.02 | S. cerevisiae deletion strains, locus YNL298W, strain CLA4, active compounds read low 1.02 | S. cerevisiae deletion strains, locus YNL307C, strain MCK1, active compounds read low 1.02 | S. cerevisiae deletion strains, locus YNL322C, strain KRE1 (second series), active compounds read low 0.954 | S. cerevisiae deletion strains, locus YNL322C, strain KRE1, active compounds read low 0.996 | S. cerevisiae deletion strains, locus YNR049C, strain mso1, active compounds read low 0.96 | S. cerevisiae deletion strains, locus YNR052C, strain pop2, active compounds read low 1.02 | S. cerevisiae deletion strains, locus YOL006C, strain TOP1, active compounds read low 1 | S. cerevisiae deletion strains, locus YOL012C, strain htz1 0.788 | S. cerevisiae deletion strains, locus YOL147C, strain pex11, active compounds read low 1.02 | S. cerevisiae deletion strains, locus YOR001W, strain rrp6, active compounds read low 0.987 | S. cerevisiae deletion strains, locus YOR061W, strain CKA2, active compounds read low 1.01 | S. cerevisiae deletion strains, locus YOR069W, strain VPS5, active compounds read low 1 | S. cerevisiae deletion strains, locus YOR070C, strain gyp1, active compounds read low 0.984 | S. cerevisiae deletion strains, locus YOR080W, strain dia2, active compounds read low 0.974 | S. cerevisiae deletion strains, locus YOR083W, strain WHI5 (second series), active compounds read low 1.03 | S. cerevisiae deletion strains, locus YOR083W, strain WHI5, active compounds read low 0.956 | S. cerevisiae deletion strains, locus YOR106W, strain vam3, active compounds read low 0.928 | S. cerevisiae deletion strains, locus YOR136W, strain idh2, active compounds read low 1.02 | S. cerevisiae deletion strains, locus YOR144C, strain elg1, active compounds read low 1.01 | S. cerevisiae deletion strains, locus YOR184W, strain ser1, active compounds read low 1.02 | S. cerevisiae deletion strains, locus YOR231W, strain MKK1, active compounds read low 0.962 | S. cerevisiae deletion strains, locus YOR265W, strain rbl2, active compounds read low 0.971 | S. cerevisiae deletion strains, locus YOR270C, strain vph1, active compounds read low 0.953 | S. cerevisiae deletion strains, locus YOR290C, strain snf2, active compounds read low 0.919 | S. cerevisiae deletion strains, locus YOR316C, strain cot1, active compounds read low 1.02 | S. cerevisiae deletion strains, locus YPL051W, strain arl3, active compounds read low 0.979 | S. cerevisiae deletion strains, locus YPL055C, strain LGE1, active compounds read low 1.01 | S. cerevisiae deletion strains, locus YPL078C, strain atp4, active compounds read low 0.975 | S. cerevisiae deletion strains, locus YPL106C, strain sse1, active compounds read low 0.951 | S. cerevisiae deletion strains, locus YPL240C, strain hsp82, active compounds read low 0.974 | S. cerevisiae deletion strains, locus YPL256C, strain CLN2, active compounds read low 0.975 | S. cerevisiae deletion strains, locus YPR119W, strain clb2, active compounds read low 1.01 | S. cerevisiae deletion strains, locus YPR141C, strain kar3, active compounds read low 1.02 | S. cerevisiae deletion strains, locus YPR163C, strain tif3, active compounds read low 1.02 | S. cerevisiae deletion strains, locus YPR167C, strain met16, active compounds read low 1.01 | S. cerevisiae deletion strains, strain wtn01, active compounds read low 1.02 | S. cerevisiae strains, strain wild type, active compounds read low 1.01
